Pf Dd2 growth – inhibitors of Plasmodium falciparum Dd2 growth; P. falciparum Dd2 growth, SYBR Green, 72 h; AID 1347417; hit rate 4.3% among 120,000; Potency, µM (highest dose often 28.9 µM), for the others: at the top dose activity, negative = inhibition, hits mostly inhibitors; active = well fitted inhibition curve with a large enough effect;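 also: plate controls were DMSO vehicle for no effect and reference drug for full effect; nearly all actives have a fitted effect of over 65% in size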
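Infected erythrocytes (Dd2, 0.3% parasitemia, 2.5% hematocrit final) are added to compound in RPMI-1640/Albumax II medium, grown 72 h at 37C in low oxygen, then lysed with saponin/Triton-X containing SYBR Green and read by fluorescence.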
The depositor's hits bear a star; [ ] = another dose, or the depositor's remark. This excerpt belongs to a sample that is enriched for hits. Potency is read from the fitted curve at half-maximal effect.

What do the screens show for `CCc1cccc(C)c1NC(=O)C1CCN(S(=O)(=O)c2cc(Br)cc3c2N(C(C)=O)CC3)CC1`?
Pf Dd2 growth: -25%

How did c1coc(-c2nc(CNC3CCC4(CCNCC4)CC3)no2)c1 do in these assays?
Pf Dd2 growth: 11µM*

What do the screens show for `c1ccc2c(c1)cnn2CCCn1ccnc1-c1cc2n(n1)CCCNC2`?
Pf Dd2 growth: -10%

Results for O=C(NCC1Cn2cccc2CN1Cc1ccccc1)c1ccncc1 (stereo unspecified) ?
Pf Dd2 growth: -28%

What do the screens show for `COCCN(CCOC)CC[C@@H]1CC[C@H](O)[C@@H](C(=O)N2CCOCC2)O1`?
Pf Dd2 growth: 4%[44.1 µM]

How did CN1C(=O)C2(CCN(S(=O)(=O)c3ccc(F)cc3)C2)c2ccccc21 (stereo unspecified) do in these assays?
Pf Dd2 growth: -29%

What do the screens show for `Cc1ccc(-n2cc(-c3ccccc3)c3c(N4CCC(C)CC4)ncnc32)cc1Cl`?
Pf Dd2 growth: 48%

Results for CC(=O)Nc1ccc(Nc2ncnc3c2c(-c2ccccc2)cn3-c2ccccc2)cc1 ?
Pf Dd2 growth: inactive

Results for C#C[C@H]1CN2CC[C@H]1C[C@@H]2COC(=O)Nc1ccc(OC(F)(F)F)cc1 ?
Pf Dd2 growth: 11µM*

Results for Cc1nc(-c2cccs2)cc([C@H]2CN3CC[C@H]2C[C@@H]3CNC(=O)CSCC(=O)O)n1 ?
Pf Dd2 growth: -4%

How did CC(=O)N1CCC(C(=O)N(C)C2CCc3nn(C)c(=O)n3CC2)CC1 (stereo unspecified) do in these assays?
Pf Dd2 growth: 21%

What do the screens show for `CCc1nc2c(c(-c3ccc(Cl)cc3)n1)CCN(Cc1ccnn1C)CC2`?
Pf Dd2 growth: inactive

What do the screens show for `CCc1nc2ccc(C(=O)N3CCN(c4ccccc4F)CC3)cc2nc1CC`?
Pf Dd2 growth: 2.8µM*

What do the screens show for `COc1ccc(-c2cc([C@H]3CN4CC[C@H]3C[C@@H]4CNS(=O)(=O)c3ccccc3)n(C)n2)cc1`?
Pf Dd2 growth: inactive

What do the screens show for `CCOc1ccc(NC(=O)Cn2c(=O)n(CCc3ccccc3)c(=O)c3c4c(sc32)CCCC4)cc1`?
Pf Dd2 growth: 44%

What do the screens show for `Cc1ccc(NC(=O)C(CC(C)C)N2Cc3ccccc3C2=O)cc1F` (stereo unspecified)?
Pf Dd2 growth: -8%

How did O=C1N(c2ccccc2)c2ccccc2C12CCN(Cc1ccccc1)C2 (stereo unspecified) do in these assays?
Pf Dd2 growth: 11µM*

How did N#Cc1cccc(CN[C@H]2[C@H](O)[C@H](O)C[C@@H]2c2ccc(C(F)(F)F)nc2)c1 do in these assays?
Pf Dd2 growth: -18%[44.1 µM]

How did COCCNc1ncccc1-c1noc([C@@H]2CCCN2C2CCN(C)CC2)n1 do in these assays?
Pf Dd2 growth: -9%[44.1 µM]

How did CCCCN(CCCC)C1=C(C(=O)c2ccccc2)N(CC)S(=O)(=O)c2ccccc21 do in these assays?
Pf Dd2 growth: -9%

Results for Cc1cccc(NC(c2cccc(Cl)c2)c2ccc3cccnc3c2O)n1 (stereo unspecified) ?
Pf Dd2 growth: 2.5µM*

Results for CCOCCCNc1nc2c(S(=O)(=O)c3ccc(CC)cc3)nnn2c2ccc(Cl)cc12 ?
Pf Dd2 growth: -9%

What do the screens show for `COc1ncccc1-c1nccc2c(=O)cc(-c3ccncc3)oc12`?
Pf Dd2 growth: -6%[44.1 µM]

How did O=C(NCc1nnc2c(-c3nc(C4CC4)no3)cccn12)C1CC1 do in these assays?
Pf Dd2 growth: inactive

Results for CC[C@H]1CN2CC[C@H]1C[C@@H]2CNC(=O)Nc1ccc(Br)cc1 ?
Pf Dd2 growth: -19%[44.1 µM]

What do the screens show for `CC(C)(C)C(=O)N1CCCC(c2nn(-c3ccccc3)c(=O)[nH]2)C1` (stereo unspecified)?
Pf Dd2 growth: inactive

What do the screens show for `Cc1ccc2c(C(=O)N3CCN(C4CCCCC4)CC3)cc(NC(=O)C3CCC3)cc2n1`?
Pf Dd2 growth: -24%

Results for COc1ccc(S(=O)(=O)NC[C@H]2C[C@@H]3CCN2C[C@@H]3CN2CCCCC2)cc1 ?
Pf Dd2 growth: inactive

Results for O=C1CC2CCCC(C1)N2C(=O)c1cc(F)ccc1Br ?
Pf Dd2 growth: 1%[44.1 µM]

How did CCOC(=O)c1c(NC(=O)c2cc3ccccc3c(=O)o2)sc2c1CCC(C)C2 (stereo unspecified) do in these assays?
Pf Dd2 growth: 34%

What do the screens show for `CCOC(=O)c1c(NC(=O)CS(=O)(=O)c2ccc(Cl)cc2)sc2c1CCCC2`?
Pf Dd2 growth: inactive

How did CCc1noc(C)c1C(=O)N1CCCC(CO)(CC=C(C)C)C1 (stereo unspecified) do in these assays?
Pf Dd2 growth: -13%

Results for O=C(CC1CCCN(c2cn[nH]c(=O)c2)C1)NCCc1ccccc1 (stereo unspecified) ?
Pf Dd2 growth: -8%

What do the screens show for `O=C([C@H]1C[C@H](Oc2ccccc2)CN1C(=O)NCCc1ccccc1)N1CCOCC1`?
Pf Dd2 growth: -24%

Results for CCC(C)c1ccc(OCC(=O)Nc2ccc(-c3nc4ncccc4o3)cc2)cc1 (stereo unspecified) ?
Pf Dd2 growth: 10µM*

How did C=C[C@H]1CN2CC[C@H]1C[C@@H]2CNS(=O)(=O)Cc1ccccc1 do in these assays?
Pf Dd2 growth: 7.1µM*

What do the screens show for `Cc1ccc(NC(=O)N2C[C@@H](F)C[C@H]2C(=O)N2CCc3ccccc3C2)cc1Cl`?
Pf Dd2 growth: 3%

Results for COc1ccc(OC)c(NC(=O)N2C[C@@H](F)C[C@H]2C(=O)N2CCCCC2)c1 ?
Pf Dd2 growth: -16%

What do the screens show for `O=C(Cn1c(=O)c(C(F)(F)F)nc2ccccc21)Nc1cccc(Br)c1`?
Pf Dd2 growth: 9%

What do the screens show for `O=C1[C@H]2CN(Cc3ccccc3Cl)C[C@H]2C(=O)N1Cc1ccc2c(c1)OCO2`?
Pf Dd2 growth: -5%

What do the screens show for `COc1ccc(-c2nnc(SCC(=O)NCc3ccccc3)nc2-c2ccc(OC)c(OC)c2)cc1OC`?
Pf Dd2 growth: 8.9µM*

What do the screens show for `CCOc1ccccc1NC(=O)c1c(NC(=O)c2ccncc2)sc2c1CCC(C(C)(C)C)C2` (stereo unspecified)?
Pf Dd2 growth: 22%

What do the screens show for `CC(=O)N1Cc2ccccc2CC2(CCCCN2CC2CCOCC2)C1` (stereo unspecified)?
Pf Dd2 growth: -17%

How did COc1ccc(NC(=O)[C@@H]2C[C@H](c3ccc(F)cc3)N(Cc3csc(C)n3)C2)cn1 do in these assays?
Pf Dd2 growth: -21%[44.1 µM]

How did COCc1nnc2n1CCC(NS(=O)(=O)c1ccc3c(c1)CCC3)CC2 (stereo unspecified) do in these assays?
Pf Dd2 growth: 9%

What do the screens show for `Cc1ccccc1C(=O)Nc1cccc(C(=O)OCc2cc(=O)n3nc(C4CC4)sc3n2)c1`?
Pf Dd2 growth: inactive

What do the screens show for `Cc1cc(N2CCN(C)CC2)nc2ccc(NC(=O)Nc3ccc(Cl)cc3)cc12`?
Pf Dd2 growth: 11µM*

Results for Cn1nccc1CN1CCC2(CC1)Cc1ccccc1NC2=O ?
Pf Dd2 growth: -24%[44.1 µM]

Results for COc1ccc(OC)c(CN2CCN(Cc3ccccc3F)C(CCO)C2)c1 (stereo unspecified) ?
Pf Dd2 growth: inactive

Results for CCc1nc2ccc(C(=O)N3CCN(c4ccccc4)CC3)cc2nc1CC ?
Pf Dd2 growth: 6.3µM*

What do the screens show for `C#C[C@H]1CN2CC[C@H]1C[C@@H]2CNS(=O)(=O)c1cccc(F)c1`?
Pf Dd2 growth: 8.9µM*

What do the screens show for `Cc1oc2ccn(Cc3ccccc3F)c(=O)c2c1C(=O)N1CCN(c2ccccc2)CC1`?
Pf Dd2 growth: -22%

Results for CC(=O)c1ccc(NC(=O)NC[C@H]2C[C@@H]3CCN2C[C@@H]3c2cc(-c3cccs3)nc(C)n2)cc1 ?
Pf Dd2 growth: inactive

Results for CC(C)(C)c1ccc(C(=O)Nc2ccc(NC(=O)c3ccc(Cl)c(Cl)c3)cc2)cc1 ?
Pf Dd2 growth: 11%

Screening results (PubChem BioAssay)
